# Reference: PMC7862700, “An all-to-all approach to the identification of sequence-specific readers for epigenetic DNA modifications on cytosine”
# What was measured:
# Experiment in all cases: DAPPL (digital affinity profiling via proximity ligation, sequencing); 10 mM Tris-HCl pH 7.5, 50 mM NaCl, 1 mM DTT, 4% glycerol, room temperature, 30 min; GST-TFs on glutathione beads, 16-mer random dsDNA library, 0.1% formaldehyde crosslink after washing; high values mean tight binding
# Conditions in all cases: protein: recombinant; tags: N-terminal GST; dsDNA, one strand shown
# [1] = biological target: T1, ELK4 (Homo sapiens, UniProt P28324-2 1-405)
# T1 sequence: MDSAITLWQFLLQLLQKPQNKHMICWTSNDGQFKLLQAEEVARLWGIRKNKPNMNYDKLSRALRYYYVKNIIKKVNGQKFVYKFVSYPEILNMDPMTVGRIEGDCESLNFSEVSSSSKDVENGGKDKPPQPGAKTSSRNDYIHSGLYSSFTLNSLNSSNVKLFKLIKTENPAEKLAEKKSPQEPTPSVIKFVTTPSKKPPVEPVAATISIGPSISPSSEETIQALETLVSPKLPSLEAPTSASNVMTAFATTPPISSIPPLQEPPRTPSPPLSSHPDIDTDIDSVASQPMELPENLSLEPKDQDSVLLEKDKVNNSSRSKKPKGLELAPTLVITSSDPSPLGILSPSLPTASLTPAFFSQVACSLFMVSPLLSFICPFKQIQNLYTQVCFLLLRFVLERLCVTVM
# Outline: (§1)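 Binding signal is each hexamer's read frequency for a factor divided by its frequency in the tag-only sample. The factors were GST-fused human transcription factors from yeast, captured on glutathione beads, DNA-barcoded and pooled with that sample. Pools were incubated with 200 nmole of a random double-stranded 16-mer DNA library in Tris/NaCl/DTT/glycerol buffer at room temperature for 30 min, then washed, crosslinked with 0.1% formaldehyde, proximity-ligated with BsaI/T4 ligase (1 h, 37 °C), PCR-amplified and sequenced on an Illumina NextSeq500.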
# [2] = biological target: T2, ETV2 (Homo sapiens, UniProt O00321 1-342)
# T2 sequence: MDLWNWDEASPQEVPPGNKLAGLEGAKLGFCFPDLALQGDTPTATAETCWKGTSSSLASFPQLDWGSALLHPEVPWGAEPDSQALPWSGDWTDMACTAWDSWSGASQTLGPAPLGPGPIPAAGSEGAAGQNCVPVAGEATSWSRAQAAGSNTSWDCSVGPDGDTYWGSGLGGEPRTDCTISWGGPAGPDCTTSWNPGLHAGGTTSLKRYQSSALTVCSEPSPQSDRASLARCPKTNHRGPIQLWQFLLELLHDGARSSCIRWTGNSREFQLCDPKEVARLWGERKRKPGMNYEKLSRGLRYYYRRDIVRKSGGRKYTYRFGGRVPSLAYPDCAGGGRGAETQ
# Outline: as §1
# [3] = biological target: T3, ELF3 (Homo sapiens, UniProt P78545 1-371)
# T3 sequence: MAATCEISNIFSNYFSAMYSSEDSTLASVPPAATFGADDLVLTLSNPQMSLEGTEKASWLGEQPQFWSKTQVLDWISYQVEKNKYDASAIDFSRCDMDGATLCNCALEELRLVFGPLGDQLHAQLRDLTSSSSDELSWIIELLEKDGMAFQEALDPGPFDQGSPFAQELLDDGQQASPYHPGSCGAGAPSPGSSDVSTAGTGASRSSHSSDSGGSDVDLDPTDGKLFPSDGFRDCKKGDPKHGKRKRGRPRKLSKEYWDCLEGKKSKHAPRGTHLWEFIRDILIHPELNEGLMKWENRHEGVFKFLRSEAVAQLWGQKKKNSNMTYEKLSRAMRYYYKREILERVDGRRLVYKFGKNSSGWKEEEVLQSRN
# Outline: as §1
# [4] = biological target: ETV1 (Homo sapiens, UniProt P50549 1-477)
# Sequence of ETV1 (P50549 whole entry): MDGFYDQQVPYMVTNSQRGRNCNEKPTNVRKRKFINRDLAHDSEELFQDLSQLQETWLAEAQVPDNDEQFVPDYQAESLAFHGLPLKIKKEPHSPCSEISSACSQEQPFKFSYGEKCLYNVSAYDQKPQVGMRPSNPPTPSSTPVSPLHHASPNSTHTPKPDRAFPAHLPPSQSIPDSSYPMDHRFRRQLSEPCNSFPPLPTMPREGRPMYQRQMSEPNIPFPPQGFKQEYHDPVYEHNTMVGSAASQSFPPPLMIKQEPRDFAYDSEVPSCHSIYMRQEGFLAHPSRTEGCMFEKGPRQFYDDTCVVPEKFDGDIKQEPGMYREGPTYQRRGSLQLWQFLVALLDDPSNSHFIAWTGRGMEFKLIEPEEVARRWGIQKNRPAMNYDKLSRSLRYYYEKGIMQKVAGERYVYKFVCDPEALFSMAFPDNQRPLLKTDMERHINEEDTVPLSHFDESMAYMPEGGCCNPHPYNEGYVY
# Outline: as §1
# [5] = biological target: T4, ERF (Homo sapiens, UniProt P50548 1-548)
# T4 sequence: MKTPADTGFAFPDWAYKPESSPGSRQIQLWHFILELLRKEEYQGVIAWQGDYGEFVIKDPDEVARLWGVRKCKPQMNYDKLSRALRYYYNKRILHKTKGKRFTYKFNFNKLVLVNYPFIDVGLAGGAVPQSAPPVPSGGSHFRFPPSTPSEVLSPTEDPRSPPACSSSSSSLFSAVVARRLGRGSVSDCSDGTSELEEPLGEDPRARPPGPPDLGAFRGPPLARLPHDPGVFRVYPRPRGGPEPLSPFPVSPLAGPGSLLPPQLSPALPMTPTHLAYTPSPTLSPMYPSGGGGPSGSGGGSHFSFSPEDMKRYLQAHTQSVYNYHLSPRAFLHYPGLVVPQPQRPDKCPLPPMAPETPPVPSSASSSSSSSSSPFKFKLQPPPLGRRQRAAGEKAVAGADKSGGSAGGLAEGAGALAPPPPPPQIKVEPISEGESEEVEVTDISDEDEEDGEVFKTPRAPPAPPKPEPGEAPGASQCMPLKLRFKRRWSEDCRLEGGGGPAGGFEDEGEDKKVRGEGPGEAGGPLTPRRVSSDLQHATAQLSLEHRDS
# Outline: as §1
# [6] = biological target: T5, ETV3L (Homo sapiens, UniProt Q6ZN32 1-361)
# T5 sequence: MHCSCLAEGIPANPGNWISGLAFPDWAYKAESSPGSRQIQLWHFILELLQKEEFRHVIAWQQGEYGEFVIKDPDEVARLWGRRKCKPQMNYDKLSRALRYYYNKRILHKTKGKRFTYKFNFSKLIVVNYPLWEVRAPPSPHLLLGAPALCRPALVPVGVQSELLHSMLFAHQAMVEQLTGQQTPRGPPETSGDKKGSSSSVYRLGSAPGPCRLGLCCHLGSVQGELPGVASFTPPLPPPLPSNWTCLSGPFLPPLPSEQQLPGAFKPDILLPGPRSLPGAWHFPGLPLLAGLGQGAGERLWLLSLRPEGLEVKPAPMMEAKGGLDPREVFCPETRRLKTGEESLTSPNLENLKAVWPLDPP
# Outline: as §1
# [7] = biological target: T6, ETS2 (Homo sapiens, UniProt P15036 1-469)
# T6 sequence: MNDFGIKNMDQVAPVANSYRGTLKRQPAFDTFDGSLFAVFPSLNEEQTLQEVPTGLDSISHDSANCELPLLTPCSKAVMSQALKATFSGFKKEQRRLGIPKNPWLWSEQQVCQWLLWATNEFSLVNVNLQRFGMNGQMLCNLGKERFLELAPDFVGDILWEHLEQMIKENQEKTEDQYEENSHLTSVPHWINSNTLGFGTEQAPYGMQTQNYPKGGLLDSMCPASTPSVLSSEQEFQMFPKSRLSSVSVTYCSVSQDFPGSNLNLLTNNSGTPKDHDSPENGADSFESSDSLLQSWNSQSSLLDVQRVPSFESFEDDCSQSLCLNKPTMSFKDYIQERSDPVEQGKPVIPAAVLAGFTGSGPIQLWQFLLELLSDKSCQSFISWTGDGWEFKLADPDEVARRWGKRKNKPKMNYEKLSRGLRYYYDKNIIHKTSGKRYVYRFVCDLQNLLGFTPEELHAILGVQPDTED
# Outline: as §1
# [8] = biological target: T7, SPDEF (Homo sapiens, UniProt O95238 1-335)
# T7 sequence: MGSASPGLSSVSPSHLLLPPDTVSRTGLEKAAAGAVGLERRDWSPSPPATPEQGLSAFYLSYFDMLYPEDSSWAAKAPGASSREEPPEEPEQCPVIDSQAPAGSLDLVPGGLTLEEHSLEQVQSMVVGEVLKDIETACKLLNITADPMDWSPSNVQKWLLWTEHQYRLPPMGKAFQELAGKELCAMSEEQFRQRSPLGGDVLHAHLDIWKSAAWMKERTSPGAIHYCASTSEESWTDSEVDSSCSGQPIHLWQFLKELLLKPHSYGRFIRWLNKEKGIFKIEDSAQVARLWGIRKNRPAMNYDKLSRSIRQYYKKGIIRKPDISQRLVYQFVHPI
# Outline: as §1
# [9] = biological target: T8, ETV7 (Homo sapiens, UniProt Q9Y603 1-341)
# T8 sequence: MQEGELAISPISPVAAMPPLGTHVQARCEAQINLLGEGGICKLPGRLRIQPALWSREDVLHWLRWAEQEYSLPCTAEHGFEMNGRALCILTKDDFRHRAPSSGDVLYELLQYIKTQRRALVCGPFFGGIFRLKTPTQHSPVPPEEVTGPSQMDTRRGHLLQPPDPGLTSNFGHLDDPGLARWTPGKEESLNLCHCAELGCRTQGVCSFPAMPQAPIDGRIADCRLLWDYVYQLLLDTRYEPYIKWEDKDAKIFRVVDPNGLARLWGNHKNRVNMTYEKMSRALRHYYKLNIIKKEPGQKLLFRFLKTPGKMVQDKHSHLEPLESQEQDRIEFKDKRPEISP
# Outline: as §1
# [10] = biological target: T9, ELF5 (Homo sapiens, UniProt Q9UKW6-2 1-255)
# T9 sequence: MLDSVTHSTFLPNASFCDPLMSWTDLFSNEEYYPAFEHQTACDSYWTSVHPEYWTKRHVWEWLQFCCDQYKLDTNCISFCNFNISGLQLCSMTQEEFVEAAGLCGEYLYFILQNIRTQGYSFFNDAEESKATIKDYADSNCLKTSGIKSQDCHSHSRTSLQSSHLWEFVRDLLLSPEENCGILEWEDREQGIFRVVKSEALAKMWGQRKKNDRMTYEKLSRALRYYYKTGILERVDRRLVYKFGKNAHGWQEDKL
# Outline: as §1
# [11] = biological target: T10, ETV3 (Homo sapiens, UniProt P41162-2 1-143)
# T10 sequence: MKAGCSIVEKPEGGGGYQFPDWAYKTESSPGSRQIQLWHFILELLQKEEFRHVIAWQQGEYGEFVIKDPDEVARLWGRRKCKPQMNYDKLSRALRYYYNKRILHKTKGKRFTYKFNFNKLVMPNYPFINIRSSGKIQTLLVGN
# Outline: as §1
# [12] = biological target: ETV6 (Homo sapiens, UniProt P41212 1-452)
# Sequence of ETV6 (P41212 whole entry): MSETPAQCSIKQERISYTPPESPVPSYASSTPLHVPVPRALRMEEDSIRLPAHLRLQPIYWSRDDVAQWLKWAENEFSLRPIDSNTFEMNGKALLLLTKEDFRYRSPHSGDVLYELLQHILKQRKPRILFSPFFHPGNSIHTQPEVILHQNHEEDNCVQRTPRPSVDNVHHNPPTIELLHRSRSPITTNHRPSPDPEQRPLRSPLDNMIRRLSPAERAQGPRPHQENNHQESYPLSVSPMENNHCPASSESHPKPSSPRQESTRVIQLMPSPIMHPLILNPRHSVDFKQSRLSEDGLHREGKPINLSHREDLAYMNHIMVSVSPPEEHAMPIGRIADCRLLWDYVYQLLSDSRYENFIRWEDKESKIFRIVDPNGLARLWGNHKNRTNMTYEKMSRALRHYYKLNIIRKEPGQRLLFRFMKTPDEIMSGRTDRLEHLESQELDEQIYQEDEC
# Outline: as §1
sequence,measurement,setting,value
ACCCCT,binding signal,[1],"1.28 fold enrichment (6-mer frequency, TF over GST control)"
same,binding signal,[2],"1.17 fold enrichment (6-mer frequency, TF over GST control)"
same,binding signal,[3],"1.09 fold enrichment (6-mer frequency, TF over GST control)"
same,binding signal,[4],"1.21 fold enrichment (6-mer frequency, TF over GST control)"
same,binding signal,[5],"1.06 fold enrichment (6-mer frequency, TF over GST control)"
same,binding signal,[6],"1.05 fold enrichment (6-mer frequency, TF over GST control)"
same,binding signal,[7],"1.08 fold enrichment (6-mer frequency, TF over GST control)"
same,binding signal,[8],"1.16 fold enrichment (6-mer frequency, TF over GST control)"
same,binding signal,[9],"1 fold enrichment (6-mer frequency, TF over GST control)"
same,binding signal,[10],"1 fold enrichment (6-mer frequency, TF over GST control)"
same,binding signal,[11],"1.03 fold enrichment (6-mer frequency, TF over GST control)"
same,binding signal,[12],"1.16 fold enrichment (6-mer frequency, TF over GST control)"
